Holding throughout (assay): DAPPL (digital affinity profiling via proximity ligation, sequencing); 10 mM Tris-HCl pH 7.5, 50 mM NaCl, 1 mM DTT, 4% glycerol, room temperature, 30 min; GST-TFs on glutathione beads, 16-mer random dsDNA library, 0.1% formaldehyde crosslink after washing; high values mean tight binding
One test deals with T1, FEV (Homo sapiens, UniProt Q99581 1-238).
T1 sequence: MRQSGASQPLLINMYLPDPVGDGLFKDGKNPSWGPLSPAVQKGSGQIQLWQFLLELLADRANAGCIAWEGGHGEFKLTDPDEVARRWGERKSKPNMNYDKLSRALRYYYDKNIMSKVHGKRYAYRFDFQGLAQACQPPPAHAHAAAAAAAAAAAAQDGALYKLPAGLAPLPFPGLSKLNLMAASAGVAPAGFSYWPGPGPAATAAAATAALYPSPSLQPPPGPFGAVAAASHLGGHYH
The following applies: protein: recombinant; tags: N-terminal GST; dsDNA, one strand shown. The procedure, abridged: (§1)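 Human transcription factors were made in yeast as GST fusions, captured on glutathione beads and barcoded with DNA. With a tag-only sample included, the pool was incubated with 200 nmole of a random double-stranded 16-mer DNA library in Tris/NaCl/DTT/glycerol buffer at room temperature for 30 min, then crosslinked with 0.1% formaldehyde after washing, ligated by proximity, amplified and sequenced. For binding signal, each hexamer's read frequency for a factor is divided by its frequency for the tag-only sample.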

The target in the next test is ETV5 (Homo sapiens, UniProt P41161 1-510). The conditions noted are these: protein: recombinant; tags: N-terminal GST; dsDNA, one strand shown. The method, boiled down: as §1
The target in a further test is HSF1 (Homo sapiens, UniProt Q00613 1-529). The conditions noted are these: protein: recombinant; tags: N-terminal GST; chain copies: 3; dsDNA, one strand shown. The procedure, abridged: as §1
For another test, the target named is T2, SPIC (Homo sapiens, UniProt Q8N5J4 1-248).
T2 sequence: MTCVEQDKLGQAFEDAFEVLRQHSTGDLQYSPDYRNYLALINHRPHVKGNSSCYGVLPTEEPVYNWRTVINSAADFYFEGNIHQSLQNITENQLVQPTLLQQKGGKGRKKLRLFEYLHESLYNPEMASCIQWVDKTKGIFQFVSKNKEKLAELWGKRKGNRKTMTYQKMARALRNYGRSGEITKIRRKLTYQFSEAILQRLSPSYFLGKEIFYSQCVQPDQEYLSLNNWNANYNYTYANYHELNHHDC
The conditions noted are these: protein: recombinant; tags: N-terminal GST; dsDNA, one strand shown. The procedure, abridged: as §1

Another test concerns the target ELF4 (Homo sapiens, UniProt Q99607 1-663). The following applies: protein: recombinant; tags: N-terminal GST; dsDNA, one strand shown. The method, boiled down:
as §1

The target of another test is T3, ELK4 (Homo sapiens, UniProt P28324-2 1-405).
T3 sequence: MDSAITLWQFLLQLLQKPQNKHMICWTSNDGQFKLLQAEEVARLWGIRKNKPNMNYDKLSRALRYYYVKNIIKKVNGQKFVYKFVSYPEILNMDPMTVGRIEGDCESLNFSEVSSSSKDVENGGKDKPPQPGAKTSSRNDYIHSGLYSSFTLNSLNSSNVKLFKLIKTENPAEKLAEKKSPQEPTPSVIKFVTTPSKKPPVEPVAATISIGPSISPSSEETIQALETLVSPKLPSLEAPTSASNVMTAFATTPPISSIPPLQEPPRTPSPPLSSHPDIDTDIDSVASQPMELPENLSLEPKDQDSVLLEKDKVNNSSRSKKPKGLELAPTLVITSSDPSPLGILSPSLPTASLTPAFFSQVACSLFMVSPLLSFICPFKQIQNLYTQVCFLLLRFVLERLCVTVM
The conditions noted are these: protein: recombinant; tags: N-terminal GST; dsDNA, one strand shown. The method, boiled down:
as §1

In a further test the target is T4, ETV2 (Homo sapiens, UniProt O00321 1-342).
T4 sequence: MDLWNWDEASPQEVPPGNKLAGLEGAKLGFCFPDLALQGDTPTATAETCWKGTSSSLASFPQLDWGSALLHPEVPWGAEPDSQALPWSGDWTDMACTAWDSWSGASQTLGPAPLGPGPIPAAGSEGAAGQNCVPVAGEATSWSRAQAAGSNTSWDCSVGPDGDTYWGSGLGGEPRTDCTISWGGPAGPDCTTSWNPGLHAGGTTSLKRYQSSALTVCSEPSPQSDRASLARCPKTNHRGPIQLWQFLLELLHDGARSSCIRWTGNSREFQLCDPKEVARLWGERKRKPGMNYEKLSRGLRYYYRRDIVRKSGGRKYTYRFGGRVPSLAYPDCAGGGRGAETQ
The following applies: protein: recombinant; tags: N-terminal GST; dsDNA, one strand shown. The method, boiled down:
as §1

For the next test, the target named is T5, ELF3 (Homo sapiens, UniProt P78545 1-371).
T5 sequence: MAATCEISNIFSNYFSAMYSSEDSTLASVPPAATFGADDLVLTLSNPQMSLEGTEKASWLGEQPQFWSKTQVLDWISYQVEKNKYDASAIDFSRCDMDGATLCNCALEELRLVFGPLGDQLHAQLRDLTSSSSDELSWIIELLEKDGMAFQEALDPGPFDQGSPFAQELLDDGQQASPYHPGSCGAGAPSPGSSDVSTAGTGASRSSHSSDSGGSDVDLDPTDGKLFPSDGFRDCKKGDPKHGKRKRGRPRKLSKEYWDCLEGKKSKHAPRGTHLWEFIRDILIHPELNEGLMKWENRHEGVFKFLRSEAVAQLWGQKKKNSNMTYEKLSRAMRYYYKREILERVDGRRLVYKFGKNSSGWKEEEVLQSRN
The following applies: protein: recombinant; tags: N-terminal GST; dsDNA, one strand shown. The procedure, abridged: as §1

The target of the next test is CRX (Homo sapiens, UniProt O43186 1-299). The conditions noted are these: protein: recombinant; tags: N-terminal GST; dsDNA, one strand shown. The procedure, abridged: as §1
The target of a further test is ETV1 (Homo sapiens, UniProt P50549 1-477). The following applies: protein: recombinant; tags: N-terminal GST; dsDNA, one strand shown. The method, boiled down: as §1
The next test deals with T6, ERF (Homo sapiens, UniProt P50548 1-548).
T6 sequence: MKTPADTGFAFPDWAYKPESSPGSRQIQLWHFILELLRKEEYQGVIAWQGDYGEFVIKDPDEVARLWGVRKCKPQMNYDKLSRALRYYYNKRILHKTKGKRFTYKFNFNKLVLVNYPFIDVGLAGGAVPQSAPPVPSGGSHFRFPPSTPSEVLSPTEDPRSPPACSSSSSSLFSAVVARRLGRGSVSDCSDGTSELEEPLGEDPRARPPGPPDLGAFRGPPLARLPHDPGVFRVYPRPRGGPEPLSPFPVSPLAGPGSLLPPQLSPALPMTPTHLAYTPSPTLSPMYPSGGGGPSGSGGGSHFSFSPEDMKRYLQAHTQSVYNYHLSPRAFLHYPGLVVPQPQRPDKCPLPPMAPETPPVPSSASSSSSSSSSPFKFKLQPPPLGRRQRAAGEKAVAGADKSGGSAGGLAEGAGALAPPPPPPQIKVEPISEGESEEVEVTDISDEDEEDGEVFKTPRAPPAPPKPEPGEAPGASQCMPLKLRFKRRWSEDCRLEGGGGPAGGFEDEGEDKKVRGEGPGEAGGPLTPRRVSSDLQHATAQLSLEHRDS
The following applies: protein: recombinant; tags: N-terminal GST; dsDNA, one strand shown. The method, boiled down: as §1

A further test deals with T7, ETV3L (Homo sapiens, UniProt Q6ZN32 1-361).
T7 sequence: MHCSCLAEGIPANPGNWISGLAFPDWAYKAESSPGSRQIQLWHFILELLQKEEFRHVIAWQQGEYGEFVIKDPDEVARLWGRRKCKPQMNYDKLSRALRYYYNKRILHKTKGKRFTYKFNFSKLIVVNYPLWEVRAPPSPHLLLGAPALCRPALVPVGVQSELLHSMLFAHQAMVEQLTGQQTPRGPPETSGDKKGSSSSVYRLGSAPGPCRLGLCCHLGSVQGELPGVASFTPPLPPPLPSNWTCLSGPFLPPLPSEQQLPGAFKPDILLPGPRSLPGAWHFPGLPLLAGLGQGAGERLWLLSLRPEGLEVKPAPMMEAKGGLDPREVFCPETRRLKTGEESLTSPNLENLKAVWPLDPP
The conditions noted are these: protein: recombinant; tags: N-terminal GST; dsDNA, one strand shown. The method, boiled down: as §1

A further test deals with T8, ETS2 (Homo sapiens, UniProt P15036 1-469).
T8 sequence: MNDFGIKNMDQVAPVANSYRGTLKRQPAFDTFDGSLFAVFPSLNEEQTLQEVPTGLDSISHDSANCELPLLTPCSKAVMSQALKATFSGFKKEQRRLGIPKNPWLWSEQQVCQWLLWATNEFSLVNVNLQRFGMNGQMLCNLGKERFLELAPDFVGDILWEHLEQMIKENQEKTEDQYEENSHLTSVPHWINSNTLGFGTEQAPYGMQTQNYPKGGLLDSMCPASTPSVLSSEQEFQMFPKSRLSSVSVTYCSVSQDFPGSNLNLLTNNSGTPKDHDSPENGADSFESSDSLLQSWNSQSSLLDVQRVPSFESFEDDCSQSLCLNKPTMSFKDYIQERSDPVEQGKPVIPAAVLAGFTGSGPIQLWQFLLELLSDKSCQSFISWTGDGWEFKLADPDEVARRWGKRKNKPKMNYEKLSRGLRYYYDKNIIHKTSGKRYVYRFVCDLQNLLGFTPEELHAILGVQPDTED
The conditions noted are these: protein: recombinant; tags: N-terminal GST; dsDNA, one strand shown. The procedure, abridged:
as §1

Another test deals with T9, SPDEF (Homo sapiens, UniProt O95238 1-335).
T9 sequence: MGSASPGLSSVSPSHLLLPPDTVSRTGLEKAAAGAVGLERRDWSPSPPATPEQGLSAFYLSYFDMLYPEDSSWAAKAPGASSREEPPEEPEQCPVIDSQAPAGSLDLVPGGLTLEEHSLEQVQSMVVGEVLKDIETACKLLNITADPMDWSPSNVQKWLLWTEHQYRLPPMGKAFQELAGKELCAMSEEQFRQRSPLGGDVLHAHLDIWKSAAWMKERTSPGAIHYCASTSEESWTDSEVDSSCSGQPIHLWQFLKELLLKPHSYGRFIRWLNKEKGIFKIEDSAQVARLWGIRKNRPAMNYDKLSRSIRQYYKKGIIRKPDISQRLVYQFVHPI
The conditions noted are these: protein: recombinant; tags: N-terminal GST; dsDNA, one strand shown. The procedure, abridged:
as §1

The next test addresses T10, ETV7 (Homo sapiens, UniProt Q9Y603 1-341).
T10 sequence: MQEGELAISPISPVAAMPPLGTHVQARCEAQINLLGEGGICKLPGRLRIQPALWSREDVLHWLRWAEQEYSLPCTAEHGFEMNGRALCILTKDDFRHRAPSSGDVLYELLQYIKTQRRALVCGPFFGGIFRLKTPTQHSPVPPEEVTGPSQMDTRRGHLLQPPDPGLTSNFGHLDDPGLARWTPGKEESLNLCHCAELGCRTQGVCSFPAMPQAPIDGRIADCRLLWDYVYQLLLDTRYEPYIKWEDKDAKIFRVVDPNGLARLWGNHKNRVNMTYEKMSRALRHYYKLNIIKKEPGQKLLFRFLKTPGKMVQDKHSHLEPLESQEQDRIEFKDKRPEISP
The conditions noted are these: protein: recombinant; tags: N-terminal GST; dsDNA, one strand shown. The method, boiled down:
as §1

For the next test, the target named is T11, ELF5 (Homo sapiens, UniProt Q9UKW6-2 1-255).
T11 sequence: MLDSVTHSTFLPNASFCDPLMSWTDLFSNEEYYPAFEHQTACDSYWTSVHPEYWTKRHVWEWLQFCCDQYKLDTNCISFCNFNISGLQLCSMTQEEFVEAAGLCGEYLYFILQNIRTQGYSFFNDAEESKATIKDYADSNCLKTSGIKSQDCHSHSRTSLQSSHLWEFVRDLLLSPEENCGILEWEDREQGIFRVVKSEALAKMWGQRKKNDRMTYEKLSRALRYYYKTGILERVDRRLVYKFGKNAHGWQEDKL
The conditions noted are these: protein: recombinant; tags: N-terminal GST; dsDNA, one strand shown. The method, boiled down: as §1

The target of the next test is T12, ETV3 (Homo sapiens, UniProt P41162-2 1-143).
T12 sequence: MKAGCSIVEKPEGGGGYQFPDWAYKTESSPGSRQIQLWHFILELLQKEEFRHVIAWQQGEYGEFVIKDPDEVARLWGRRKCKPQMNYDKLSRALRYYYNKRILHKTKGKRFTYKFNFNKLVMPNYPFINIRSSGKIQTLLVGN
The following applies: protein: recombinant; tags: N-terminal GST; dsDNA, one strand shown. The method, boiled down: as §1

The next test deals with ETV6 (Homo sapiens, UniProt P41212 1-452). The conditions noted are these: protein: recombinant; tags: N-terminal GST; dsDNA, one strand shown. The method, boiled down: as §1

The source of these data is publication PMC7862700, “An all-to-all approach to the identification of sequence-specific readers for epigenetic DNA modifications on cytosine”.

HSF1, sequence (Q00613 whole entry): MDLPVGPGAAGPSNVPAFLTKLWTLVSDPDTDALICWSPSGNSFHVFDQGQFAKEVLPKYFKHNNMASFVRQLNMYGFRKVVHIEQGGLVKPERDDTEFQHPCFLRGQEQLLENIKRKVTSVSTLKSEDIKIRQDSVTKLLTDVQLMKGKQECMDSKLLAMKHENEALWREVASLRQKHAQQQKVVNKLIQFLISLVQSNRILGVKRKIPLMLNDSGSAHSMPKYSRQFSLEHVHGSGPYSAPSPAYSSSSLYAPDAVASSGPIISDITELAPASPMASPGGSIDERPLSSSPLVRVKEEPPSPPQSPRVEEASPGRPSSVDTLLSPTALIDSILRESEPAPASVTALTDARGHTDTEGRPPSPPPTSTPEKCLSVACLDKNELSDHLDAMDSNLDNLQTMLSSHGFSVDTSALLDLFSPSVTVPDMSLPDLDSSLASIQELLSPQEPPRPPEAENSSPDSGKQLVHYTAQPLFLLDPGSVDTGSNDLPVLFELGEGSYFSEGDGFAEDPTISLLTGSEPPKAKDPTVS
ETV1, sequence (P50549 whole entry): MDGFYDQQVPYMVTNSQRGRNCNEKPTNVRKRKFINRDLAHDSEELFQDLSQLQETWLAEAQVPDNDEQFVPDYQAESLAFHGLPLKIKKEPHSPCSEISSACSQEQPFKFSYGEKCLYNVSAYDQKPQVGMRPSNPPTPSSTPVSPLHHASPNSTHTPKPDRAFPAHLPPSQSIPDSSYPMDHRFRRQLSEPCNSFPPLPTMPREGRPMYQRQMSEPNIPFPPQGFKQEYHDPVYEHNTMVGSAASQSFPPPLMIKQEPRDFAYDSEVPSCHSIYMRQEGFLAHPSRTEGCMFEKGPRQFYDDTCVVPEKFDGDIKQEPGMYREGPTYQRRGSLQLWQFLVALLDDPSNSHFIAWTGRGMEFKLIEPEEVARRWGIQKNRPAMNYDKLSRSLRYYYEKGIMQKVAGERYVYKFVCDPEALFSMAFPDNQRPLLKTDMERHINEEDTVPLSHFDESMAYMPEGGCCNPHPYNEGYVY
ELF4, sequence (Q99607 whole entry): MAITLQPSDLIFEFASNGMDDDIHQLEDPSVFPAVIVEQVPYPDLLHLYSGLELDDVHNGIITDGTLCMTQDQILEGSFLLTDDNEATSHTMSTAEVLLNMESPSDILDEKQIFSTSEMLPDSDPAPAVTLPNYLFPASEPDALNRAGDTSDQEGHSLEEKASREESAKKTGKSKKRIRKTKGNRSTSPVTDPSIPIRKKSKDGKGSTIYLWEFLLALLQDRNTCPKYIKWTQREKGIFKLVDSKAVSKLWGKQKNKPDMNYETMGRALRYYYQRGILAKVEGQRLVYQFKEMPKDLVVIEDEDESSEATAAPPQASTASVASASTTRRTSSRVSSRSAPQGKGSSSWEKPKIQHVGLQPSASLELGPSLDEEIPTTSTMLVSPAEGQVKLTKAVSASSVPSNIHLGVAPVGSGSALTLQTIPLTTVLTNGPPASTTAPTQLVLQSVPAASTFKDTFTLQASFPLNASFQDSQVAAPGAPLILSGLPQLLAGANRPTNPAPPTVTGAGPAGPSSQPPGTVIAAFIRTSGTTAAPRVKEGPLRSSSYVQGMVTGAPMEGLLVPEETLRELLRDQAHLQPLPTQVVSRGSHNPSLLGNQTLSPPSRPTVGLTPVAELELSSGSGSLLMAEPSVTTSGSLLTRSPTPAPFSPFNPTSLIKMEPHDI
ETV6, sequence (P41212 whole entry): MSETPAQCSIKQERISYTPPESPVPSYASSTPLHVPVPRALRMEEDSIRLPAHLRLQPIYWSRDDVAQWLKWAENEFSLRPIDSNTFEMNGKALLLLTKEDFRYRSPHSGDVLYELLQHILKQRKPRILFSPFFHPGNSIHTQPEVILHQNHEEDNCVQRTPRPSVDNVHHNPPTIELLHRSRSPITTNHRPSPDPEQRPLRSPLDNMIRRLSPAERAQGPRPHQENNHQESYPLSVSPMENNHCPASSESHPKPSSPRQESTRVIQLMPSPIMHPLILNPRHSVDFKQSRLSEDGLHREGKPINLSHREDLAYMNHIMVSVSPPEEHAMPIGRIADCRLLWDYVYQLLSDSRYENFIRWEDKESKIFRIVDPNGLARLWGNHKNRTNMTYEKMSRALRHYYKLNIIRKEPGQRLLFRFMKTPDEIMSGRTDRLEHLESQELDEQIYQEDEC
CRX, sequence (O43186 whole entry): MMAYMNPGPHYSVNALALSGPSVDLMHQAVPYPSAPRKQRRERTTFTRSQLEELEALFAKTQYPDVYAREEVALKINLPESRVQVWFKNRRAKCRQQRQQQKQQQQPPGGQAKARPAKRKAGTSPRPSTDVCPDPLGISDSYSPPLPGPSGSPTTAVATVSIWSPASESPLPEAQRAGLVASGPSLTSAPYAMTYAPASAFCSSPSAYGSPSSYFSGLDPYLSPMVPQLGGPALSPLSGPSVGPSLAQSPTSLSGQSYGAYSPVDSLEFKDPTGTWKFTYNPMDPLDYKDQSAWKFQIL
ETV5, sequence (P41161 whole entry): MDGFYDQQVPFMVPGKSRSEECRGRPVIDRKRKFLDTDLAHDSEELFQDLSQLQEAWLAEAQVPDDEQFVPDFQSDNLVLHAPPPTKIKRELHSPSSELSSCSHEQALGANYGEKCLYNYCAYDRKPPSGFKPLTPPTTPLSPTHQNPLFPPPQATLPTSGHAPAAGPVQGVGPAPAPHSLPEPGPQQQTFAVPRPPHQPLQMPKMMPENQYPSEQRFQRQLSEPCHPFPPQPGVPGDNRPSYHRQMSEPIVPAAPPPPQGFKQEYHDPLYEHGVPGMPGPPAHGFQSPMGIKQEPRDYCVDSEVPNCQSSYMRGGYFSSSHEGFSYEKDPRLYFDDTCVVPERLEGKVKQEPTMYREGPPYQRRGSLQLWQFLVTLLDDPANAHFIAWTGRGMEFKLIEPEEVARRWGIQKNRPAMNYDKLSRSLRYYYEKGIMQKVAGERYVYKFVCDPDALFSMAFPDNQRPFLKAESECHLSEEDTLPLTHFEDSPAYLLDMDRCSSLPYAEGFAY

Regarding TAGCTC, the binding signal was 1.19 fold enrichment (6-mer frequency, TF over GST control) in the test with FEV; 1.25 fold enrichment (6-mer frequency, TF over GST control) in the test with ETV5; 1.24 fold enrichment (6-mer frequency, TF over GST control) in the test with HSF1; 1.19 fold enrichment (6-mer frequency, TF over GST control) with SPIC; 1.22 fold enrichment (6-mer frequency, TF over GST control) with ELF4; 1.26 fold enrichment (6-mer frequency, TF over GST control) with ELK4. Also, the binding signal was 1.37 fold enrichment (6-mer frequency, TF over GST control) with ETV2; 1.17 fold enrichment (6-mer frequency, TF over GST control) with ELF3; 1.46 fold enrichment (6-mer frequency, TF over GST control) with CRX; 1.21 fold enrichment (6-mer frequency, TF over GST control) with ETV1; 1.04 fold enrichment (6-mer frequency, TF over GST control) in the test with ERF; 1.14 fold enrichment (6-mer frequency, TF over GST control) in the test with ETV3L. Moreover, the binding signal with ETS2 was 1.21 fold enrichment (6-mer frequency, TF over GST control); in the test with SPDEF, 1.24 fold enrichment (6-mer frequency, TF over GST control); with ETV7 it was 1.24 fold enrichment (6-mer frequency, TF over GST control); in the test with ELF5, 1.1 fold enrichment (6-mer frequency, TF over GST control); with ETV3 it was 1.17 fold enrichment (6-mer frequency, TF over GST control); with ETV6 it was 1.14 fold enrichment (6-mer frequency, TF over GST control).
